# A selection: hits, their analogues and other compounds. The true share with any hit is near 2.2%.
# BaF3 tox: parental Ba/F3 viability inhibition as JAK2V617F counter-screen | CellTiter-Glo ATP luminescence | inhibition, % at 5.6 µM | 220,000 compounds, 1.1% hits;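 active means inhibition above a per-campaign cutoff, the mean inhibition of all tested compounds plus 3 SD, cut at about 27% in these data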;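 further: 0% = DMSO wells and 100% = JAK Inhibitor I control wells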
# aSyn 5UTR inh: MLPCN primary screen, SNCA 5' untranslated region | alpha-synuclein 5'UTR reporter, inhibitor activity | inhibition, % (tested at 7.5 µM) | 300,000 compounds, 0.82% hits; in the data active means inhibition above about 60%;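 further: H4 neuroglioblastoma cells stably carrying SNCA 5'UTR luciferase fusion; 0% = DMSO wells and 100% = positive control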
# IEC-6 tox: IEC-6 cytotoxicity, counter-screen for KLF5 inhibitors; luminescence viability; inhibition, % at 5 µM; 290,000 compounds, 0.78% hits; AID 1825; in the data active means inhibition above about 22%;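 further: 0% = plate median of test compound wells and 100% = cytotoxic reference compound wells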
# APP 5UTR inh: APP translation inhibition; SH-SY5Y APP 5'UTR-luciferase reporter, luminescence; inhibition, % at 2 µM; 190,000 compounds, 0.82% hits;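 active means inhibition above a set limit, derived from the sample mean plus 3 SD, cut at about 45% in these data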
# KLF5 inhibitor: suppresses KLF5 promoter-driven expression; DLD-1 KLF5 promoter-luciferase reporter, luminescence; inhibition, % at 5 µM; 290,000 compounds, 0.23% hits; AID 1700;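 active means inhibition above a per-plate limit of that plate's mean compound inhibition plus 3 SD, cut at about 60% in these data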;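 further: 0% = DMSO wells and 100% = LY294002 at 200 µM; higher means less KLF5 promoter-driven luciferase light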
# Ba/F3 V617F tox: lowers viability of Ba/F3 cells expressing EpoR and JAK2V617F; ATP luminescence; inhibition, % at 5.6 µM; 220,000 compounds, 1.1% hits;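 active means inhibition above the campaign mean plus 3 SD over all tested compounds, cut at about 24% in these data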;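 further: cytokine-independent growth of Ba/F3 cells driven by EpoR plus mutant JAK2; 0% = DMSO-treated cells and 100% = JAK inhibitor I control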
# * hit, by the source's call; nt = no result given.
SMILES,BaF3 tox,aSyn 5UTR inh,IEC-6 tox,APP 5UTR inh,KLF5 inhibitor,Ba/F3 V617F tox
COc1ccc(-c2nsc3c(N4CCCC4)ncnc23)cc1,3,70*,2,-156,-127,7
Cc1cc(-n2c(C)cc(C(=O)CSc3nnc4sc5ccccc5n34)c2C)no1,1,-4,-3,-7,15,-2
Cc1cccc(Nc2c3c(nc4ccccc24)CCC3)c1,1,-12,7,nt,-21,4
CN(c1ccccc1)S(=O)(=O)c1ccc(C(=O)Nc2nnc(C3CC3)o2)cc1,7,54,14,-6,25,2
CCC(=O)Nc1nn(CC(C)C)c2nc3ccc(C)cc3cc12,nt,6,1,nt,-51,nt
CCC(C)n1ncn(-c2ccc(N3CCN(c4ccc(OCC5COC(Cn6cncn6)(c6ccc(Cl)cc6Cl)O5)cc4)CC3)cc2)c1=O (centres undefined),-6,100*,4,nt,-33,4
Nn1c(=O)[nH]c2ccccc2c1=O,38*,11,0,2,-32,-1
CCN(CC)CCSc1nnc2c3cc(C)ccc3n(Cc3ccccc3)c2n1,33*,-34,2,nt,-31,25*
CCN1CCN(CC2COc3ccccc3O2)CC1 (centres undefined),nt,-11,4,nt,-12,nt
COCCC(=O)N1CCCC(CNS(=O)(=O)c2ccc(OC)cc2)C1 (centres undefined),90*,-13,7,6,5,1
Nc1c(C(=O)NC2CC2)sc2nc3c(c(-c4ccco4)c12)CC/C3=C/c1ccco1,1,nt,-19,51*,13,-5
Cc1cc(/C=N/Nc2ccc([N+](=O)[O-])cn2)c(C)n1-c1ccccc1,17,-137,-7,-8,-16,6
COc1ccccc1CNC(=O)CN(Cc1ccc(Cl)cc1)S(C)(=O)=O,5,-8,5,0,23,22
CCCOC(=O)c1cc(=O)[nH]c2ccccc12,97*,22,3,-11,2,2
N#CCCN1CCN(C(=S)c2ccc(-c3ccc(Cl)cc3)o2)CC1,93*,-88,-5,5,-35,-2
O=C(c1cccs1)c1no[n+]([O-])c1C(=O)c1cccs1,1,63*,-3,-9,-7,5
CCOC(=O)c1c2c(n(C)c1COC)C(=O)C(=O)c1ccc(Br)cc1-2,-2,92*,-2,0,-15,-7
Cc1cc(-c2nnc(SCCC(=O)Nc3ccccc3)o2)no1,nt,1,-6,nt,-32,nt
COc1ccc(N2CC(O)(c3ccc(C)cc3)[N+]3=C2CCCC3)cc1 (centres undefined),50*,-9,5,8,-16,45*
CC1(C)OC(=CC=Nc2ccc(Cl)cc2)OC1(C)C,0,103*,8,nt,8,3
O=C(CCN1C(=O)c2ccccc2S1(=O)=O)NCc1ccccc1Cl,nt,9,nt,nt,nt,nt
Cc1cccc2cc(-c3ccccc3)c(-c3ccccc3)c[n+]12,72*,13,4,0,10,90*
COc1cccc(/C=C(\C)C(=O)c2c(C)cc(C)[nH]c2=O)c1OC,nt,9,-3,nt,-48,nt
CCc1cc(C(=O)N2CCCc3ccccc32)sc1C,nt,-13,3,nt,-43,nt
C(C#CCCCCCCCCC[n+]1ccccc1)#CCCCCCCCCC[n+]1ccccc1,nt,73*,51*,nt,46,nt
SMILES,BaF3 tox,aSyn 5UTR inh,IEC-6 tox,APP 5UTR inh,KLF5 inhibitor,Ba/F3 V617F tox
Oc1ccc(N=Nc2ccc3c(c2)OCCO3)c2ncccc12,67*,40,3,nt,40,92*
C=CCn1c(O)c(N=NC(=S)Nc2ccc(OC)cc2)c2ccccc21,4,84*,8,25,-42,1
COc1cccc(N2CCN(S(=O)(=O)c3cc4c(cc3Cl)NC(=O)CO4)CC2)c1,nt,1,4,nt,-14,nt
COc1ccc(CCNC(=O)c2nn(C)c3c2CS(=O)(=O)c2ccccc2-3)c(OC)c1,nt,23,10,nt,-7,nt
Nc1c(Cl)ncnc1N/N=C/c1ccccn1,6,nt,9,92*,-29,5
Cc1ccc(-c2c[n+]3c(n2-c2ccccc2)CCC3)cc1,65*,-2,22,nt,9,82*
COCc1c(C(C)C)nc(C(C)C)c(/C=C/[C@@H](O)C[C@@H](O)CC(=O)O)c1-c1ccc(F)cc1,nt,115*,nt,nt,nt,nt
CC[n+]1c(/C=C/N(C)c2ccccc2)oc2ccc(F)cc21,72*,-6,6,-5,22,79*
Nc1ccc(-c2cc3ccccc3oc2=O)cc1,nt,106*,3,nt,37,nt
COc1ccc([N+](=O)[O-])cc1N(CC(=O)NCCSc1ccc(C)cc1)S(C)(=O)=O,-3,-6,-2,4,-28,3
Cc1ccc2c(c1)S/C(=C\c1cccc[n+]1C)N2CCO,nt,-4,-5,nt,-17,nt
CC1Cc2ccccc2N1c1ncnc(N)c1[N+](=O)[O-] (centres undefined),-7,69*,-1,48*,30,-4
O=[N+]([O-])c1cccc(-c2cc3cccc[n+]3cc2-c2cccc([N+](=O)[O-])c2)c1,0,1,1,1,-3,3
C=Cc1ccc(Cn2nc(-c3ccccc3)ccc2=O)cc1,nt,-16,-5,nt,-35,nt
CCOC(=O)c1ccc(-c2csc(NC(=O)CN3CCC(C)CC3)n2)cc1,nt,-48,0,nt,-23,nt
CCOc1ccc(-c2cc(CCCC(=O)NCCCOC)no2)cc1,7,87*,0,49*,-31,5
COc1ccc(CNC(=S)Nc2cc(C)ccc2C)cc1,4,21,-2,70*,-18,-2
Nc1c(-c2ccc(Cl)cc2)cnc2c(-c3ccccc3)cnn12,nt,-205,1,nt,-176,nt
O=C1c2cccc3c([N+](=O)[O-])ccc(c23)C(=O)N1c1ccc(Cl)cn1,-1,36,0,78*,16,-2
Cc1cc(C)nc(SCc2ccc(C(=O)N/N=C/c3cccc(O)c3O)cc2)n1,4,70*,-8,62*,-33,5
O=C1C(C=NCc2ccncc2)=C(O)c2ccccc21,2,-4,0,-17,-45,-5
NCCOc1ccc(C23CC4CC(CC(C4)C2)C3)cc1,-3,81*,8,-21,-43,3
O=C(COc1ccc(/C=N/NC(=O)c2cc3ccccc3o2)cc1Br)Nc1ccccc1,0,116*,-1,-27,14,-1
CCc1cnccc1CCC(=O)Nc1ccccc1C,nt,-3,nt,nt,nt,nt
